“And” between values parts separate entries of the source, which are not always exact repeats. Identical values can stand only once. About 83,000 compounds went through this panel and 20% of them were active in at least one assay; those are over-represented in the sample as a whole.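 A percent growth of 40 corresponds to 60% growth inhibition; 0 means no net growth; -100 means all cells died. Active threshold: below 10.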 The source made the active and inactive calls.

For one assay, the system named is EKVX NSCLC. The assay is described as follows: NCI-60 one-dose screen, 48 h (100 = growth as untreated, 0 = no growth, -100 = all killed). The settings on record: 4.75 µM. On the procedure: Growth inhibition of the EKVX human Non-Small Cell Lung tumor cell line is measured as a screen for anti-cancer activity. Cells are grown in 96 well plates and exposed to the test compound for 48 hours. Compounds are tested at a single concentration, which is 10^-5 M for most compounds. The reported endpoint is percent growth (GI% or GIPRCNT), where numbers from 0 - 100% represent growth inhibition, and numbers from -100% - 0 represent cell death. For example, a value of 40 represents 60% growth inhibition. A value of 0 means no net growth occurred over the course of the experiment. A value of -40 indicates 40% of cells at the beginning of the experiment died by the end of the experiment. A value of -100 means all cells are dead at the end of the experiment.
NCI-60 Human Tumor Cell Lines Screen was performed using the standard one-dose NCI protocol, which is described in more detail at https://dtp.cancer.gov/discovery_development/nci-60/default.htm.
Compounds with GIPRCNT values below 10 were considered active. Activity score was based on GIPRCNT using the following formula: […]
Score is 0 for GIPRCNT values of 100 or above, 50 for GIPRCNT values of 0, and 100 for GIPRCNT values of -100.
For the molecule `CC(=O)OCC1OC([S-])C(OC(C)=O)C(OC(C)=O)C1OC(C)=O.[Au+].c1ccc(CN2[CH-]N(Cc3ccccc3)C(c3ccccc3)=C2c2ccccc2)cc1`, the growth is 8.29% (active).

Staying with this assay, now noted: 10 µM.
Turning to `CC(=O)OCC1OC([S-])C(OC(C)=O)C(OC(C)=O)C1OC(C)=O.[Au+].c1ccc(CN2[CH-]N(Cc3ccccc3)C(c3ccccc3)=C2c2ccccc2)cc1`, the growth was -13.6% (active).

The assay is the same for the next values; noted with them: 10 µM unless noted.
For `CCOP(=O)(NC)OCC`, the growth is 146% (inactive).
Same read-out and setting: with `N#CCc1ccc(CC#N)cc1` the figure was 97.7% (inactive).
Still for that read-out and setting: with `C=CC[PH+](c1ccccc1)c1ccccc1.C=CC[PH+](c1ccccc1)c1ccccc1.[Pt+2].[S-]c1nc2ccccc2[nH]1.[S-]c1nc2ccccc2[nH]1` the figure was 33% (inactive); with `CN(C)c1ccc([N+](=O)[O-])c([N+](=O)[O-])c1`, 96% (inactive) and 96.2% (inactive); with `O=C(O)c1cc([N+](=O)[O-])cc([N+](=O)[O-])c1`, 104% (inactive).
The same measure, in the same setting: to `Oc1ccc(O)c(Cl)c1` belongs 112% (inactive); to `CN(C)c1ccc(N)cc1`, 96.2% (inactive) and 32.4% (inactive).
For `COCC1OC2OC3C(COC)OC(OC4C(COC)OC(OC5C(COC)OC(OC6C(COC)OC(OC7C(COC)OC(OC8C(COC)OC(OC1C(O)C2O)C(O)C8O)C(O)C7O)C(O)C6O)C(O)C5O)C(O)C4O)C(O)C3O` (stereo not given) (tested in a mixture with another compound), the growth was 105% (inactive).
On the same count and under the same terms, with `C=CCOC(=O)C(Br)CC` (stereo not given) the figure was 107% (inactive).
The same measure, in the same setting: to `CC[C@H](C)[C@H](NC(=O)CN(C)C)C(=O)N(C)[C@H](C[C@@H](OC(C)=O)c1nc(C(=O)NC23C4C5C2C2C3C4C52C(=O)OC)cs1)C(C)C` (stereo not given in full) belongs 40.4% (inactive).
The same measure, in the same setting: with `C[C@]12CC[C@H]3[C@@H](C[C@@H]4SC(Nc5ccccc5)=N[C@@]45C/C(=N/O)CC[C@]35C)[C@@H]1CCC2=O` the figure was 86.6% (inactive); with `CC1(C)N(Nc2ccccc2)C(=O)C2CCCN21` (stereo not given), 74.4% (inactive); with `CC1(C)C2CCC1(CS(=O)(=O)O)C(=O)C2` (stereo not given), 101% (inactive) and 94.6% (inactive).
With `C[C@]12CCC(=O)C[C@@H]1CC[C@@H]1[C@@H]2CC[C@]2(C)[C@@H](OC(=O)N(CCCl)N=O)CC[C@@H]12`, the growth is 69.9% (inactive).
With `CO[C@H]1[C@H](O[C@@H]2C[C@@H]3C/C=C/C(=O)O[C@@H](CO)C[C@H](O)[C@@H]4C[C@H](C)[C@H](C/C=C\C=C\[C@H](C)C[C@H](C2)O3)O4)O[C@@H](C)[C@H](O)[C@H]1O`, the growth is 28.7% (inactive).
On the same count and under the same terms, with `O=C1CCCCC1CN1CCCCC1` (stereo not given) the figure was 104% (inactive); with `CNC(=O)Oc1ccc(Cl)cc1SSc1cc(Cl)ccc1OC(=O)NC`, 109% (inactive); with `OCCNC1CCCCC1`, 97.9% (inactive).
Still for that read-out and setting: with `COC12CC3C4=CCOC5CC(=O)N6c7ccccc7C1(CCN2C4)C6C53` (stereo not given) the figure was 117% (inactive); with `N#CC(C#N)=Cc1cccc(F)c1`, 102% (inactive); with `CC[C@H](C)[C@H](NC(=O)[C@H]1CCCCN1C)C(=O)N(C)[C@H](C[C@@H](OC(C)=O)c1nc(C(=O)N[C@@H](Cc2ccccc2)C[C@H](C)C(=O)O)cs1)C(C)C`, 38.4% (inactive).
Still for that read-out and setting: to `CC1=C2[C@H]3OC(=O)[C@@H](C)[C@@H]3CC[C@@]2(C)C=CC1=O` belongs 121% (inactive).
Turning to `COc1cc(-c2ccc(N)c(OC)c2)ccc1N`, the growth was 96% (inactive).
Same read-out and setting: to `COc1ccc2c(c1)c(-c1nc(-c3cn(C)c4ncccc34)cs1)cn2CCCCN1CCOCC1` belongs 60.2% (inactive).
Same read-out and setting: to `O=NN1CCCCC1` belongs 126% (inactive).
Still for that read-out and setting: to `CCCn1cc2c3c(cccc31)[C@H]1C[C@@H](C)CN(C)[C@@H]1C2` belongs 94.9% (inactive); to `CC[C@H](C)[C@H](NC(=O)C12CC(NC)(C1)C2)C(=O)N(C)[C@H](C[C@@H](OC(C)=O)c1nc(C(=O)N[C@@H](Cc2ccccc2)C[C@H](C)C(=O)OC)cs1)C(C)C`, 37.3% (inactive).
Turning to `ClC1OC(Cl)(Cl)C(Cl)(Cl)OC1(Cl)Cl` (stereo not given), the growth was 100% (inactive).
Still for that read-out and setting: with `O=[N+]([O-])c1cc(Cl)c(Cl)cc1Cl` the figure was 106% (inactive) and 113% (inactive); with `CC(C)CCC1C(=O)NC(=O)NC1=O`, 96.1% (inactive).
On to `CN1CCN(c2ccc(Cl)cc2)CC1`, for which the growth was 107% (inactive).
Still for that read-out and setting: with `C#Cc1cccc(Nc2nc(Cl)nc3cc(NC(=O)CF)ccc23)c1` the figure was 71.4% (inactive); with `CCC1CCC(=O)O1` (stereo not given), 111% (inactive); with `CCC1(NC(=O)c2cc(F)c(F)c(F)c2F)C(=O)NC(=O)N(C(C)C)C1=O` (stereo not given), 93.1% (inactive).
Consider `CCCCOCCOP(=O)(OCCOCCCC)OCCOCCCC`, for which the growth was 97.7% (inactive).
Consider `C/C(=C(\c1ccc(OCCN2CCOCC2)cc1)c1ccc(OC(=O)Cc2ccccc2)cc1)c1ccc(Cl)cc1`, for which the growth is 95.4% (inactive).
Still for that read-out and setting: to `COc1ccc(N(CC(=O)NCCC[Te]c2ccccc2)C(=O)c2ccccc2)cc1` belongs 2.14% (active); to `C[C@]12CC[C@@H](OC(=O)N(CCCl)N=O)C[C@@H]1CC[C@@H]1[C@@H]2CC[C@]2(C)C(=O)CC[C@@H]12`, 59.8% (inactive).

The values above are taken from PubChem BioAssay (NCI).
